This passage reports composite z-score, composite Z-score and z-score results from PubChem BioAssay.

One assay concerns the target Albumin (Bos taurus) (UniProt P02769). In words: compounds binding labelled BSA control protein – biochemical, small-molecule microarray, Alexa647 label, 635/667 nm fluorescence, artefact control for SMM control protein annotation, profiling panel (AID 1118).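 Also: score merges 667 nm emission intensity and signal-to-noise per printed compound spot.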 To be noted: BSA-A647 binding, fluorescence 635 nm, higher = more signal.
Assay [1] in a line: probe aXIP binding to arrayed compounds – biochemical, NeuroSMM set, 635/667 nm fluorescence, primary screen (AID 1119).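 Also: probe is the protein aXip251-270 applied at 1 µg/mL to compound-printed slides; binding of probe to printed compounds measured as 667 nm fluorescence plus signal to noise.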 The conditions noted are these: small-molecule microarray, higher = more signal, called active from +8 up or from −8 down.
Assay [2] can be described thus: probe aNOTCH3 binding on compound microarray – biochemical, small-molecule microarray, 635/667 nm fluorescence, primary screen (AID 1120).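 Also: probe is a biotin-tagged antibody raised against NOTCH3 rather than NOTCH3 protein; score merges spot fluorescence near 667 nm with spot signal to noise.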 To be noted: higher = more signal.
A short description of assay [3]: probe aNOTCH2 binding on compound microarray – biochemical, small-molecule microarray, 635/667 nm fluorescence, primary screen (AID 1121).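 Also: score merges feature fluorescence read at 667 nm with its signal to noise.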 To be noted: higher = more signal.
Assay [4] has as its target Carbonic anhydrase 2 (Homo sapiens) (UniProt P00918). As to the kind of experiment: compounds binding carbonic anhydrase 2 – biochemical, small-molecule microarray, Alexa647-labelled CAII, profiling panel (AID 1122). The conditions noted are these: CAII-A647 binding fluorescence, higher = more signal.
Assay [5] can be described thus: COS7 lysate on small-molecule microarray, probe aHis, 635 nm (AID 1123).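 Also: z-score combines 667nm fluorescence intensity with signal-to-noise per printed compound spot.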 To be noted: COS7 cell lysate, fluorescence, higher = more signal.
A short description of assay [6]: probe aLAP1 signal on lysate-treated microarray – cell lysate, small-molecule microarray, COS7 lysate, primary screen (AID 1124).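 Also: lysate comes from COS7 cells expressing LAP1 and is applied at 0.3 µg/mL; score merges spot fluorescence near 667 nm with signal-to-noise over triplicate slides.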 The conditions noted are these: probe aLAP1, fluorescence, higher = more signal.
A further assay relates to Sam68 (KHDRBS1). As to the kind of experiment: compounds binding KHDRBS1 protein – biochemical, small-molecule microarray, 635 nm fluorescence, primary screen (AID 1125).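 Also: score merges 667 nm channel intensity with signal to noise over triplicate slides.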 To be noted: higher = more signal.
Assay [7] concerns Chordin-like protein 2 (CHRDL2). In words: compounds binding chordin-like 2 – biochemical, small-molecule microarray, 635 nm fluorescence, primary screen (AID 1126).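 Also: printed compound slides probed with Chrdl2 protein at 4 µg/mL for 1 h at 4 C; score merges 667 nm emission intensity with signal to noise over three replicate slides.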 The conditions noted are these: fluorescence 635 nm, higher = more signal.
The target in assay [8] is Concanavalin-A (Canavalia ensiformis) (UniProt P02866). In words: compounds binding concanavalin A lectin – biochemical, small-molecule microarray, Alexa647 label, 635 nm, artefact control for SMM control protein annotation, primary screen (AID 1127).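 Also: z combines 667 nm emission intensity with signal-to-noise across three replicate slides.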 The conditions noted are these: ConA-A647 binding fluorescence, higher = more signal.
Sequence of Concanavalin-A (Canavalia ensiformis) (P02866 whole entry, looked up): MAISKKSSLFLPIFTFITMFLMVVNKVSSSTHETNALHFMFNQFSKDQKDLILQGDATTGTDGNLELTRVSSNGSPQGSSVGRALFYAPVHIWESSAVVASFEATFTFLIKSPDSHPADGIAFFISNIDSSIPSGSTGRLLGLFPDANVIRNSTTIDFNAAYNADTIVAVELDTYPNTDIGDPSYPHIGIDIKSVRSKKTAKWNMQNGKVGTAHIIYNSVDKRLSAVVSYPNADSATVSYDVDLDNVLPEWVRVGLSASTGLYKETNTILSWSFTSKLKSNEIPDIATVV
A short description of assay [9]: compounds binding Alexa647 anti-His antibody – biochemical, small-molecule microarray, 635 nm fluorescence, artefact control for SMM control protein annotation, primary screen (AID 1128).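 Also: score merges feature fluorescence with signal-to-noise for each printed compound spot.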 The conditions noted are these: higher = more signal.
In assay [10] the test system is Human papillomavirus type 1a E7 protein (residues 1-88). As to the kind of experiment: HPV1a E7 small-molecule binders, primary screen, biochemical, small-molecule microarray, residues 1-88, 635 nm (AID 1129). To be noted: small-molecule microarray binding, fluorescence 635 nm; higher = more signal.
Assay [11] concerns the target Focal adhesion kinase 1 (Homo sapiens) (UniProt Q05397). In words: PTK2 protein binding on printed compound slides – biochemical, small-molecule microarray, 635/667 nm fluorescence, BSA, DTT, primary screen (AID 1130).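 Also: composite of spot emission at 667 nm and signal to noise over triplicate slides.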 To be noted: 635 nm fluorescence, higher = more signal.
The test system of assay [12] is Fibrinogen (Alexa647-labelled). As to the kind of experiment: Alexa647-fibrinogen binding to printed small molecules – biochemical, small-molecule microarray, 635/667 nm fluorescence, artefact control for SMM control-protein annotation, profiling panel (AID 1131).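 Also: z-score merges 667 nm fluorescence with per-spot signal-to-noise over triplicate slides.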 The conditions noted are these: fibrinogen-A647 binding fluorescence, higher = more signal.
Assay [13] deals with Follistatin (Homo sapiens) (UniProt P19883). In words: FST protein binding to printed compounds – biochemical, small-molecule microarray, 635/667 nm fluorescence, primary screen (AID 1132). The conditions noted are these: 635 nm fluorescence, higher = more signal.
Sequence of Follistatin (Homo sapiens) (P19883 whole entry, looked up): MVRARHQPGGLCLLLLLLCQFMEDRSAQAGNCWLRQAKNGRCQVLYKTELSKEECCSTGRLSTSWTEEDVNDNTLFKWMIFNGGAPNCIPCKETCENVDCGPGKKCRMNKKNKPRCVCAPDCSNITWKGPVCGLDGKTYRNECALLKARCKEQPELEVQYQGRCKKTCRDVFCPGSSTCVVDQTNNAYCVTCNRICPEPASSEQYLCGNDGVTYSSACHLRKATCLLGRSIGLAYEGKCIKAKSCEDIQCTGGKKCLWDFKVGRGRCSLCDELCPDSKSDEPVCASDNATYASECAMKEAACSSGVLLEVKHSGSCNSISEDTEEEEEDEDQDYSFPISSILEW
For assay [14], the target named is Fibroblast growth factor 2 (Homo sapiens) (UniProt P09038). In words: basic fibroblast growth factor binding to printed compounds – biochemical, small-molecule microarray, 635/667 nm fluorescence, primary screen (AID 1133). To be noted: FGF2, fluorescence 635/667, higher = more signal.
Sequence of Fibroblast growth factor 2 (Homo sapiens) (P09038 whole entry, looked up): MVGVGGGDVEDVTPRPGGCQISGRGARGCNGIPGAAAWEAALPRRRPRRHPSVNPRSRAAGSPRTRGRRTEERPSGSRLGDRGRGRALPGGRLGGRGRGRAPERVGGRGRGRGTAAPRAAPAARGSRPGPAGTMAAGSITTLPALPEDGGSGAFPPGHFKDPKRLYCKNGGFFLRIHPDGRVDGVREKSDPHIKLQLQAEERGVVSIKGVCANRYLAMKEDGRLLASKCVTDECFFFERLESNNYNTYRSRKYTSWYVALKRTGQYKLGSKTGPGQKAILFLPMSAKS
Assay [15] can be described thus: JC-1 mitochondrial potential readout, lung cancer cells – cell-based, A549, JC-1 fluorescence, basal, 24 h, 100 nL, profiling panel (AID 1138).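 Also: A549 lung adenocarcinoma cells under basal conditions with no added stimulus; test concentration not given here.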 To be noted: higher = more signal.
The test system of another assay is Lefty1. As to the kind of experiment: Lefty1 protein binding to printed compounds – biochemical, small-molecule microarray, 635/667 nm fluorescence, primary screen (AID 1139). The conditions noted are these: fluorescence 635/667, higher = more signal.
Assay [16] deals with wheat germ agglutinin (Triticum aestivum), Alexa647-labelled. As to the kind of experiment: Alexa647-WGA lectin binding to printed small molecules – biochemical, small-molecule microarray, 635/667 nm fluorescence, artefact control for SMM control-protein annotation, profiling panel (AID 1140).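 Also: score merges 667 nm feature emission with signal to noise over triplicate slides.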 To be noted: WGA-A647 binding, 635 nm fluorescence, higher = more signal.
For assay [17], the target named is Luciferin 4-monooxygenase (Photinus pyralis) (UniProt P08659). In words: inhibition of purified Photinus pyralis luciferase – biochemical, luminescence, purified enzyme, 2006 set, primary screen (AID 1141).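 Also: cell-free assay with purified firefly luciferase at 100 ng per well in PBS; test concentration not given here.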 The conditions noted are these: purified firefly luciferase, SteadyGlo luminescence, 30 min; higher = more signal, called active from +8 up or from −8 down.
Sequence of Luciferin 4-monooxygenase (Photinus pyralis) (P08659 whole entry, looked up): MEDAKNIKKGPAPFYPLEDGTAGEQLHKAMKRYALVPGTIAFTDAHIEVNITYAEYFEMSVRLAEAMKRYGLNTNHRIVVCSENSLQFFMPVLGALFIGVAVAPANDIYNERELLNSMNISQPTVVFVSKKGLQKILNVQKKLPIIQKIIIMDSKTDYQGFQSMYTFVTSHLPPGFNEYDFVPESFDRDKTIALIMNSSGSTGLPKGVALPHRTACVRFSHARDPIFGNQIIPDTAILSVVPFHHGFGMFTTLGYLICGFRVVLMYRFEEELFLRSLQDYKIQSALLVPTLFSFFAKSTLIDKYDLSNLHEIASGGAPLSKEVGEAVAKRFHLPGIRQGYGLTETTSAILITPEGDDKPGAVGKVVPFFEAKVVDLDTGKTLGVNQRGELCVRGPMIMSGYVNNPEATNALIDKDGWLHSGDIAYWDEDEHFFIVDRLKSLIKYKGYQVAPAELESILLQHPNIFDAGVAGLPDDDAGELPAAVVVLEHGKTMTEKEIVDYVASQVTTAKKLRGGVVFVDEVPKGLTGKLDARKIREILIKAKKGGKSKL

Activity calls are given as the source filed them.

Sequence of Albumin (Bos taurus) (P02769 whole entry, looked up): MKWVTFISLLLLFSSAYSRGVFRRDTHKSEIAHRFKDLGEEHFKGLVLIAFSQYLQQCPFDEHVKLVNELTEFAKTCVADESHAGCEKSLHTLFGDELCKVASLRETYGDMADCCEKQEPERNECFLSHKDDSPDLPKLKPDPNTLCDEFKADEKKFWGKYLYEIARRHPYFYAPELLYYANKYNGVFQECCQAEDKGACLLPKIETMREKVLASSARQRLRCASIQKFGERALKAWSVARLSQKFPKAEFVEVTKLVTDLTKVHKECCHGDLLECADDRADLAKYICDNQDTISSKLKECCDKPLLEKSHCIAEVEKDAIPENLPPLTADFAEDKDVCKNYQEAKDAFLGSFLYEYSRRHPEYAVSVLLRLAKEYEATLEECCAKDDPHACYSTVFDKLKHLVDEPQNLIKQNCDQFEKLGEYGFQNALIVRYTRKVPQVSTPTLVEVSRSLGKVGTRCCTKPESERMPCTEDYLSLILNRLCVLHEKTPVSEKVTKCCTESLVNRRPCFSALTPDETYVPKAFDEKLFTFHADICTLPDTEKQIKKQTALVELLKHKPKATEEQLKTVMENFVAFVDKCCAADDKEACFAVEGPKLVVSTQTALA
Sequence of Focal adhesion kinase 1 (Homo sapiens) (Q05397 whole entry, looked up): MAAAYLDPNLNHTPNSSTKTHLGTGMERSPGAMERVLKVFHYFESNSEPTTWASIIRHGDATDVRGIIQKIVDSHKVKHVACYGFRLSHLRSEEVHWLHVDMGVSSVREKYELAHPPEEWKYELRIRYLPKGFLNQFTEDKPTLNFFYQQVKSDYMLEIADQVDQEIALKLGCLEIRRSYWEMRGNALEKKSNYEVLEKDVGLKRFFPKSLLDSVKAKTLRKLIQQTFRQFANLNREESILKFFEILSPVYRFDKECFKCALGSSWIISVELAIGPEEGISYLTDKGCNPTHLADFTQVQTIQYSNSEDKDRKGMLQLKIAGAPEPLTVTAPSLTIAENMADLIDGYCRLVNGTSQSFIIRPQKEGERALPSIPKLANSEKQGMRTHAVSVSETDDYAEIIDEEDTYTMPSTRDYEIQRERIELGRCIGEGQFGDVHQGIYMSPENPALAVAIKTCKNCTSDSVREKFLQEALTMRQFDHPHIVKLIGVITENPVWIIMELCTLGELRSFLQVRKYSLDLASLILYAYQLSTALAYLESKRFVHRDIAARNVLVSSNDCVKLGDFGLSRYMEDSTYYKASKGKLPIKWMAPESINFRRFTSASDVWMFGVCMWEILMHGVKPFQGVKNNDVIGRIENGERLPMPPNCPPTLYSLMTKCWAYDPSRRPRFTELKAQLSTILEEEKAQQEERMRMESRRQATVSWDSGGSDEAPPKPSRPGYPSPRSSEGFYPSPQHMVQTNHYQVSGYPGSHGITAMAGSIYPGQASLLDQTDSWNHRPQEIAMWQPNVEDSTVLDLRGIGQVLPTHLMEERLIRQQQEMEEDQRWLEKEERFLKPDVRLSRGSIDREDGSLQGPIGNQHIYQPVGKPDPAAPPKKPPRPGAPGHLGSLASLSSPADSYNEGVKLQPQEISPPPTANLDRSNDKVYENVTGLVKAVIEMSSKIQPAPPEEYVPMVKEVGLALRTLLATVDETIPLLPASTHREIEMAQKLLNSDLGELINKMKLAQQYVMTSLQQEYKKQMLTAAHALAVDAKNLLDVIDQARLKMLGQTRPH

Regarding `C=CC(=C)[C@H]1Oc2ccccc2S(=O)(=O)N2CCC[C@@H]12`, the composite z-score with Albumin (Bos taurus) was 0; in assay [2], -0.0588; in assay [3] it was -0.156; in assay [4], -0.293; in assay [5], -0.284; in [6] it was -0.0098. Moreover, the composite z-score is -0.973 in the assay with Sam68 (KHDRBS1); 0.634 in [7]; -0.285 in [8]; -0.133 in [9]; -0.492 in assay [10]; -0.139 in [11]. Moreover, the composite z-score in assay [12] was 0.224; in [13], 0.434; in [14] it was 0.0668; in the assay with Lefty1, 0.201; in assay [16], 0.023. The composite Z-score in [1] is 0.0556 (inactive). For the same compound, the z-score in assay [15] was 0.16; in assay [17], -0.261 (inactive).

As to `[N-]=[N+]=Nc1ccccc1[C@H]1OC(c2ccc(OCCCO)cc2)=N[C@@]1(CCS(=O)(=O)c1ccccc1)C(N)=O`, the composite z-score was found to be 0.485 in the assay with Albumin (Bos taurus); 0.264 in assay [2]; 0.113 in assay [3]; 0.795 in assay [4]; 1.43 in assay [5]; 0.469 in [6]. Besides, the composite z-score is 1.22 in the assay with Sam68 (KHDRBS1); 0.0869 in assay [7]; 0.868 in assay [8]; 2.95 in [9]; 1.22 in assay [10]; 0.26 in [11]. The composite z-score in assay [12] is 0.938; in assay [13] it was 0.794; in assay [14], 0.0263; in the assay on Lefty1 it was -0.142; in assay [16] it was 1.21. In assay [1], the composite Z-score was 0.211 (inactive). Also, the z-score is 0.118 in [15] and -6.6 (inactive) in assay [17].

Consider `COc1ccc(C#Cc2ccc3c(c2)[C@]2(C(=O)N3)[C@H](c3ccccc3OCCO)N3[C@H](c4ccccc4)[C@H](c4ccccc4)OC(=O)[C@H]3[C@@H]2C(=O)Nc2nc3ccccc3s2)cc1`, for which the composite z-score in the assay with Albumin (Bos taurus) was found to be 0.187; in [2] it was 1.12; in assay [3], 0.0559; in assay [4], 0.327; in assay [5], 0.646; in assay [6] it was 0.0878. Further, the composite z-score was determined as 1.31 in the assay on Sam68 (KHDRBS1); 0.886 in [7]; 0.931 in [8]; 1.5 in [9]; 1.16 in assay [10]; 0.717 in [11]. Also, the composite z-score in assay [12] stood at 0.767; in [13] it was 1.25; in assay [14], 1.19; in the assay on Lefty1, 1.33; in assay [16], 0.828. In addition, the composite Z-score in [1] is 0.317 (inactive). Moreover, the figures for the z-score in assay [15] and in [17] were -2.28 and -1.36 (inactive), respectively.

In the case of `COC(=O)C(CC#Cc1ccc2c(c1)[C@]1(C(=O)N2)[C@H](C(=O)Nc2nc3ccccc3s2)[C@H]2C(=O)O[C@H](c3ccccc3)[C@H](c3ccccc3)N2[C@@H]1c1ccc(O)cc1)C(=O)OC`, the composite z-score with Albumin (Bos taurus) is 0.646; in [2], -0.0431; in assay [3], -0.0846; in [4], 0.378; in assay [5], 1.96; in [6] it was 0.301. The composite z-score in the assay with Sam68 (KHDRBS1) was 1.3; in assay [7], 0.673; in assay [8], 1.04; in assay [9], 0.274; in assay [10], 1.24; in [11], 0.936. In addition, the composite z-score stood at 0.947 in [12]; 1.2 in assay [13]; 0.973 in [14]; 0.963 in the assay on Lefty1; 1.01 in assay [16]. Moreover, the composite Z-score in assay [1] was 0.298 (inactive). The z-score in [15] is -2.25; in [17], 0.416 (inactive).

`CN1C(=O)C2C=CC(C(O)C3CC=CCC3)N(N(c3ccccc3)c3ccccc3)C2C1=O` (stereo not given): the composite z-score with Albumin (Bos taurus) was -0.197; in assay [2], 0.0715; in [3] it was 0.19; in [4], -0.287; in assay [5], -0.202; in assay [6], 0.52. The composite z-score in the assay on Sam68 (KHDRBS1) is -1.25; in [7] it was 0.774; in assay [8] it was -0.372; in [9], 0.118; in assay [10] it was -1.42; in [11] it was 0.102. The composite z-score in assay [12] is 0.0963; in assay [13], 0.988; in [14], -0.179; with Lefty1 it was 0.449; in [16] it was 0.259. Moreover, in assay [1], the composite Z-score was 0.0007 (inactive). Further, the z-score in assay [15] was 0.43; in assay [17], 0.529 (inactive).
